D2 ag-1 – agonists of human D2 dopamine receptor (beta-arrestin); P14416; DiscoveRx PathHunter D2 beta-arrestin, luminescence, 90 min; 100% = 57 uM dopamine signal; activation, % (concentration not given with the values); hit rate 0.084% among 360,000; in the data active means activation above about 40%
Target sequence (P14416 whole entry, looked up): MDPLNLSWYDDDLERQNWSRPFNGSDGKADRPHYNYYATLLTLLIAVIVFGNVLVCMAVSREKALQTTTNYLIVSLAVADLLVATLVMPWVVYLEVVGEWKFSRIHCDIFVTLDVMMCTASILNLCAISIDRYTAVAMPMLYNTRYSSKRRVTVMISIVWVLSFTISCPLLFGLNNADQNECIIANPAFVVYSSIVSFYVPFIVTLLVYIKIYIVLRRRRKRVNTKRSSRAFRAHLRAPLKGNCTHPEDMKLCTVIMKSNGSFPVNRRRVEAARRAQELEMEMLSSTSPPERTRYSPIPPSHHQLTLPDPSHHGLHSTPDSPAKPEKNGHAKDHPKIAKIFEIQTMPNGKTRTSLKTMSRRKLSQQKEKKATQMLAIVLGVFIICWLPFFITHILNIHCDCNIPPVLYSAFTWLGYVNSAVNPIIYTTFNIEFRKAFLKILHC
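DiscoveRx PathHunter D2 beta-arrestin cells (2,100/well) attached overnight, then compound-stimulated 90 min at 37 C in HBSS/10 mM HEPES/0.1% Tween-20 buffer; beta-galactosidase complementation read by luminescence after 1 h at ambient temperature. Dopamine 57 uM final (EC100) as control.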
D2 PAM-1 – human D2 receptor positive allosteric modulation; potentiation, % (concentration not given with the values); hit rate 0.23% among 360,000; DiscoveRx D2 beta-arrestin cells, luminescence, 90 min; 100% = 57 uM dopamine signal; AID 624464; P14416; in the data active means potentiation above about 50%
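PathHunter beta-arrestin assay in DiscoveRx D2 cells. Compounds were added with an EC20 of dopamine (50 nM final) for 90 min at 37 deg C. Luminescence was read 1 h after detection reagent, with 57 uM dopamine as the EC100 control.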
D2 ag-2 – D2 dopamine receptor (human) agonism; hit rate 0.53% among 340,000; activation, % at 2 µM; HEK293 T-REx D2 cells, calcium flux agonist mode; P14416;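 active means activation over 3 SD above normal in the single-dose calcium agonist read, cut at about 30% in these data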; further: 0% is about no effect
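Calcium-flux readout, 1 cycle/sec over 180 s following compound pin transfer, in inducible HEK293 Trex D2 cells (force-coupled); dopamine controls included. Positive calcium responses during this window marked compounds as potential agonists.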
D2 antag – antagonists of human D2 dopamine receptor; P14416; HEK293 TREx D2 cells, calcium flux, dopamine EC80; inhibition, % at 10 µM; hit rate 2% among 340,000; AID 485344; in the data active means inhibition above about 30%; inactive means below that, where a call was filed; further: 0% is about no effect
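Overnight-induced (tetracycline, 30 C) HEK293 T-REx cells carrying force-coupled D2 receive a no-wash calcium dye, then compound, then EC80 dopamine at 180 s; signals are read kinetically throughout.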
D2 PAM-2 – positively modulates the human D2 dopamine receptor allosterically. P14416. HEK293 T-REx D2, calcium flux, EC20 dopamine potentiation. potentiation, % at 10 µM. hit rate 0.34% among 340,000;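 active means potentiation over 3 SD above the plate norm, cut at about 30% in these data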; further: 0% is about no effect
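Tetracycline-induced Hek293 Trex D2 cells, force-coupled to calcium, loaded with no-wash calcium dye. Compound added with 180 s kinetic read for agonism, then EC20 dopamine and a further 180 s read for potentiation.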
* = called active by the depositor; ? = inconclusive; / = no result shown; ! = not confirmed by another sample. Hits are enriched below; roughly 2.4% of the tested compounds scored in any of these assays.

SMILES | D2 ag-1 | D2 PAM-1 | D2 ag-2 | D2 antag | D2 PAM-2
Clc1ccc(OCCN2CCCCC2)c(Cl)c1 | -2.1 | -26.9 | 0.4 | 72.2* | -20.6
COCCCNCCCCOc1ccc(Br)cc1Cl | -4.2 | -35.7 | 0.6 | 64.9* | -26.6
C=CCn1c(O)c(N=NC(=S)Nc2ccccc2F)c2ccccc21 | -7.8 | -16.9 | -0.4 | 68.3* | -24.7
CCS(=O)(=O)c1ccc(O)c(NC(=O)/C=C/c2ccccc2)c1 | -4.7 | -14.1 | -0.5 | 9.4 | -12.4
Cc1ccc(C(=O)OCc2nnc(-c3ccccc3)o2)o1 | -2.6 | 6.2 | 0.6 | 17.0 | 32.1*
CN(C(=O)Cn1nnc(-c2ccc(S(C)(=O)=O)cc2)n1)c1ccccc1 | / | / | -1.2 | / | 5.0
COc1cccc(-c2ccc3nnc(SCC(=O)N4CCCC4)n3n2)c1 | -4.4 | 0.6 | 0.1 | 4.9 | -5.3
COCCNC(=O)CN1C(=O)COc2ccc(Cl)cc21 | -1.2 | -6.2 | 0.6 | 34.7* | -8.3
COc1ccc(/C=C\C(=O)NCC(=O)N/N=C/c2ccc(O)cc2O)cc1 | -3.7 | -22.1 | -1.7 | -10.4 | -16.5
CCOc1ccc(C2c3c(oc4ccccc4c3=O)C(=O)N2CCCN2CCOCC2)cc1 (configuration not stated) | 0.3 | -5.2 | -0.3 | -4.4 | 27.5
O=[N+]([O-])c1ccc(C2=NN(c3ccccc3)C(c3ccco3)C2)cc1 (configuration not stated) | 0.0 | -5.7 | 56.1* | -2.6 | 2.9
CCOC(=O)N1CCC(NCCNC(=O)c2ccc(F)cc2)CC1 | -1.4 | -21.4 | 4.5 | 66.2* | -25.1
O=C1c2ccccc2-c2onc3ccc(N4CCCC4)c1c23 | 3.8 | -1.1 | 19.5 | 12.7 | -17.9
CSCC(C)N1CCC(CCC(=O)NC2CC2)CC1 (configuration not stated) | -4.1 | -4.1 | 0.1 | -22.7 | 101.2*
Cn1c(CN2CCCCC2)nc2cc(NC(=O)c3ccc(Cl)cc3)ccc21 | 5.8 | -3.4 | 33.4*! | 30.9* | 9.8
CC1CCN(CCCCOc2ccccc2-c2ccccc2)CC1 | 2.6 | -11.9 | 0.5 | 83.8* | -20.7
COc1ccc(CSc2nc3ccncc3n2CC(=O)Nc2cc(C)cc(C)c2)cc1 | / | / | 1.3 | / | -15.5
CCc1ccccc1NC(=O)CSc1nnc(COc2ccccc2Cl)o1 | / | / | -1.8 | / | -5.6
CCOC(=O)c1[nH]c2ccccc2c1NC(=O)c1ccc(OC)c(OC)c1 | / | / | / | / | 9.7
Cc1ccc(-c2csc(NC(=O)C[n+]3cc(-c4ccc(C)cc4)n4c3CCC4)n2)cc1 | 0.5 | -11.7 | -0.8 | -18.8 | -15.0
c1cnc2ccc(C(c3nnnn3C3CCCCC3)N3CCCCC3)cc2c1 (configuration not stated) | -2.7 | -17.9 | 0.6 | 4.8 | 41.7*
COc1ccc(-c2cc(C3CCN(Cc4cccc(C(F)(F)F)c4)CC3)[nH]n2)cc1 | 3.9 | -12.7 | -1.0 | 59.2* | -23.1
CCOC(=O)C1=C(C)N=C2SC(C)C(=O)N2C1c1ccc(OC(C)=O)c(OC)c1 (configuration not stated) | -2.3 | -3.1 | 0.1 | 11.1 | 38.2*
COc1ccc(-c2[nH]ncc2CN2CCC(O)(c3ccc(Cl)cc3)CC2)cc1 | 2.1 | -12.3 | -0.8 | 17.9 | -22.0
COc1ccc(CCC(=O)Nc2ccc(C)c(S(=O)(=O)N(C)C)c2)cc1OC | -1.6 | -9.9 | -0.1 | -19.3 | 7.1
SMILES | D2 ag-1 | D2 PAM-1 | D2 ag-2 | D2 antag | D2 PAM-2
CN1CCN(Cc2nc(N)nc(Nc3ccc4c(c3)OCCO4)n2)CC1 | -0.1 | -8.8 | 1.1 | -31.6 | 10.7
Cc1ccc(SCC(=O)OCC(=O)N(CCC#N)c2ccccc2)cc1 | -5.6 | 5.5 | -0.3 | 33.2* | 7.2
CCS(=O)(=O)NC(C)C(c1cccs1)N1CCN(c2ccc(F)cc2)CC1 (configuration not stated) | -1.1 | -2.5 | 1.9 | 39.7* | -3.9
O=C(Nc1ccc2c(c1)OCO2)C1CCCCC1 | -1.8 | -1.9 | 0.2 | -1.9 | 5.8
CCOCCCNC(=O)c1ccc2c(c1)NC(=O)C(CS(=O)(=O)Cc1ccc(F)cc1Cl)N2 (configuration not stated) | / | / | -0.5 | / | 13.2
C=CCOc1c(Br)cc(/C=C(\C#N)C(N)=O)cc1OC | 0.0 | -3.0 | 0.7 | -2.3 | -4.0
O=C(Nc1ccc(F)cc1)c1ccc2ncsc2c1 | 5.9 | -3.2 | -0.1 | 17.9 | -5.7
COc1cccc(-c2nnc(SCC(=O)N(C(C)C)C(C)C)o2)c1 | -1.7 | -11.5 | -0.4 | -0.9 | 30.7*
O=S(=O)([O-])CCC[n+]1c(/C=C\Nc2ccccc2)oc2ccc(-c3ccccc3)cc21 | / | / | 52.1* | -2.7 | 10.6
O=C(c1cccc(Cl)c1)N1c2ncnn2C2(CCCCC2)[C@@H]2CCCC[C@@H]21 | / | / | -1.8 | / | 13.0
O=C(NCCc1ccccc1)C1CCN(S(=O)(=O)c2cccs2)CC1 | -2.1 | -3.5 | -0.2 | -5.1 | -14.3
Cc1ccc(CC(=O)Nc2ncc([N+](=O)[O-])s2)cc1 | -4.5 | 67.4* | 1.8 | 17.4 | 3.8
CCC1(C)N=C(N)Nc2nc3cc(C)c(C)cc3n21 (configuration not stated) | 0.2 | -26.2 | -0.6 | 35.4* | -9.8
Cc1ccc(NC(=O)N2CCCc3ccccc32)cc1C | -11.6 | -14.2 | -0.6 | -0.4 | -10.9
Cc1ccc(S(=O)(=O)N(C)C)cc1NC(=O)CSc1ccc2c(c1)OCCO2 | 1.5 | -22.1 | 0.1 | 36.3* | -1.5
COc1ccc(NC(=O)CNS(=O)(=O)c2ccc(Cl)cc2)cc1 | 0.7 | 0.7 | 0.2 | -4.0 | 44.9*
CC1CCN(CCc2nc3cc(NC(=O)COc4ccccc4)ccc3n2C)CC1 | -3.0 | -31.3 | 0.5 | 59.1* | -21.1
COc1ccc(-c2c(-c3cc(OC)cc(OC)c3)n(C)c3ccc(-c4cnc(N)nc4)cc23)cc1 | -4.2 | -4.0 | / | / | /
O=C(Nc1ccc(S(=O)(=O)N2CCc3ccccc3C2)cc1)C1CCCO1 (configuration not stated) | -1.7 | -10.6 | 0.4 | 11.4 | -15.3
O=C(c1cc2ccccc2oc1=O)N1CCN(c2ccc(Cl)cc2)CC1 | / | / | 0.7 | / | 10.9
O=C1OC(N2CCN(C(=O)C3CCCO3)CC2)c2ccccc21 (configuration not stated) | 2.8 | 55.0* | 0.3 | -11.2 | -5.4
Cc1ccc2nc(N3CCC(C(=O)N4CCN(c5cccc(Cl)c5)CC4)CC3)[nH]c2c1 | / | / | -0.1 | / | 3.6
COc1ccc(CN2CCN(C(=O)c3ccco3)CC2)c(OC)c1OC | 46.4* | 60.2* | / | / | /
O=Nc1c(O)ccc2cc(S(=O)(=O)O)ccc12 | ? | 100.4* | / | / | /
CCn1cnc2sc(C(=O)N(Cc3ccc(N(C)C)cc3)Cc3ccco3)c(C)c2c1=O | 0.6 | 5.3 | 0.5 | 31.6* | 2.5

Compound activity deposited in PubChem by National Center for Advancing Translational Sciences (NCATS).
